# Out of some 2,500 compounds screened, about 1,100 (44%) were called active.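 How the source made its calls: active means inhibition above 50% at 4 µM in the single-point screen; inactive means inhibition of 50% or less.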 So high a share suggests a set chosen from earlier hits. Some of the results follow.
# Assay: TNF-a-driven NF-kB reporter inhibitors, primary screen, selectivity assay for NOD1/NOD2 signaling inhibitor project, cell-based, HEK293T NF-kB-Luc, luminescence (AID 1852)
# Conditions: TNF-a induced, 14 h, at 4 µM, stronger effect = higher value
row,SMILES,inhibition
1,CCOC(=O)c1c(-c2ccccc2)csc1NC(=O)CSc1nc(N)cc(N)n1,61.5% (active)
2,CCOc1ccc(C(=O)NC2CCN(C(=O)Nc3ccccc3OC)CC2)cc1,14.2% (inactive)
3,COc1ccccc1-c1nnc(Nc2nc3c(OC)cccc3s2)o1,27.9% (inactive)
4,CCC(=O)Nc1nc2ccccc2n1Cc1ccccc1Cl,75.1% (active)
5,CC(Nc1ncnc2sccc12)c1ccccc1 (stereo unspecified),35.1% (inactive)
6,C[C@H]1O[C@@H](O[C@H]2[C@@H](O)C[C@H](O[C@H]3[C@@H](O)C[C@H](O[C@H]4CC[C@@]5(C)[C@H](CC[C@@H]6[C@@H]5C[C@@H](O)[C@]5(C)[C@@H](C7=CC(=O)OC7)CC[C@]65O)C4)O[C@@H]3C)O[C@@H]2C)C[C@H](O)[C@@H]1O,104% (active)
7,COc1ccc(-c2c(C(F)(F)F)[nH]n3c(=O)cc(-c4ccccc4)nc23)cc1,55.7% (active)
8,O=[N+]([O-])c1cc(Cl)c(O)c2ncccc12,102% (active)
9,C(=N\Nc1nc2ccccc2s1)/c1ccccn1,105% (active)
10,COc1ccc(O)c(CNn2c(-c3ccc(Br)cc3)nc3ccccc3c2=O)c1,12.6% (inactive)
11,Cc1ccc2nc(-c3ccc4c(c3)OCCO4)cn2c1,51.3% (active)
12,O=C(N/N=C/c1ccccn1)c1ccc(Cl)c(Cl)c1,101% (active)
13,CC(C)CCn1c(Sc2nc3ccccc3o2)nc2c1c(=O)[nH]c(=O)n2C,26.6% (inactive)
14,O=C(Nc1cccc(NC(=O)c2sc3ccccc3c2Cl)c1)c1ccco1,-117% (inactive)
15,COc1cccc(NC(=O)Nc2cccc(C(=O)O)c2)c1,65.7% (active)
16,CCOC(=O)c1sc(N2C(=O)C(O)=C(C(=O)c3ccco3)C2c2ccco2)nc1C (stereo unspecified),76.1% (active)
17,Cc1ccc(-c2csc(N3CCN(CCCn4c(-c5ccncc5)nc5ccccc54)CC3)n2)cc1,-10.9% (inactive)
18,COc1ccc(-n2nnnc2S(=O)(=O)CC(=O)N2CCCCC2)cc1,102% (active)
19,CC(C)(C)c1ccc(-c2noc(CCC(=O)Nc3cccnc3)n2)cc1,71.6% (active)

row,SMILES,inhibition
1,O=C1/C(=C/c2cccnc2)CCC/C1=C\c1cccnc1,104% (active)
2,COCCN(CC(=O)NC1CCCCC1)C(=O)/C=C/C(=O)c1ccc(OC)cc1O,22.3% (inactive)
3,COc1ccc(/C=C/C(O)=C2/C(=O)N(C)C3(C)CC2c2ccccc2O3)cc1 (stereo unspecified),-8.9% (inactive)
4,O=C(CN1CCOCC1)Nc1nc(-c2ccc3c(c2)CCN3S(=O)(=O)c2ccccc2)cs1,-1% (inactive)
5,CC(C)NC(=O)c1ccc(Sc2ccccc2)c([N+](=O)[O-])c1,16.7% (inactive)
6,COc1ccc(N2CCN(C(=O)CCC(=O)N3CCOc4ccc(C)cc43)CC2)cc1,40.5% (inactive)
7,COc1cccc(/C=N/NC(=O)c2ccc(-c3ccccc3)cc2)c1O,70% (active)
8,Cc1nc(CN(C)C(=O)c2cc(COc3ccc4ncccc4c3)on2)cs1,27.2% (inactive)
9,CCN1/C(=C/c2ccc3cc(C)ccc3[n+]2CC)Sc2ccccc21,76.1% (active)
10,Cn1cc(S(=O)(=O)N2CCc3ccccc32)cc1C(=O)NC(C)(C)C,38.6% (inactive)
11,CC(C)Cc1ccc(S(=O)(=O)Nc2ccccn2)cc1,15.7% (inactive)
12,COc1ccccc1C(=O)Nc1nc(-c2ccc(S(=O)(=O)N3CCOCC3)cc2)cs1,99.6% (active)
13,Cc1ccc(/C=N/Nc2ccc(C(=O)O)cc2)s1,44.7% (inactive)
14,O=C(Nc1nc(-c2ccccc2)cs1)c1ccccc1NS(=O)(=O)c1ccc(F)cc1,91.5% (active)
15,Cc1ccc(-n2ncc3c2CCCC3NC(=O)c2ocnc2C)cc1C (stereo unspecified),49.3% (inactive)
16,CC1=C(C(=O)OCc2ccc3c(c2)OCO3)C(c2ccccc2)NC(=O)N1 (stereo unspecified),96.6% (active)
17,Cc1ccc(C)c(NC(=O)c2ccccc2NS(=O)(=O)c2cc([N+](=O)[O-])ccc2C)c1,75.8% (active)
18,Cc1csc(NC(=O)C2CC(=O)N(c3ccc(C)c(C)c3)C2)n1 (stereo unspecified),-11.9% (inactive)
19,Cc1ccc[n+](CC(=O)Nc2ccc(Cl)c([N+](=O)[O-])c2)c1,-10% (inactive)

row,SMILES,inhibition
1,CCCCCn1c(SCCc2ccccc2)nc2c1c(=O)[nH]c(=O)n2C,31.3% (inactive)
2,O=[N+]([O-])c1ccc(O)c(/C=N/NC(=S)Nc2ccc(Cl)cc2Cl)c1,105% (active)
3,COc1ccc(CC(=O)N(Cc2ccccc2)c2ccccc2)cc1S(=O)(=O)N1CCOCC1,13.5% (inactive)
4,CCC(=O)N1c2ccc(S(=O)(=O)N3CCN(c4ccc([N+](=O)[O-])cc4)CC3)cc2CC1C (stereo unspecified),26.6% (inactive)
5,CS(=O)(=O)c1ccc2nc(NC(=O)CCS(=O)(=O)c3ccccc3)sc2c1,36.3% (inactive)
6,CC(=O)NC(c1ccc(Cl)cc1Cl)c1ccc2cccnc2c1O (stereo unspecified),15.6% (inactive)
7,O=C(Nc1ccc(Cl)cc1)c1ccc(CN2CCc3ccccc3C2)cc1,23.1% (inactive)
8,Cn1c(=O)[nH]c(=O)c2c1nc([N+](=O)[O-])n2Cc1ccccc1,104% (active)
9,O=C(N/N=C/c1c(O)ccc2ccccc12)c1ccc(Br)o1,34.2% (inactive)
10,O=S(=O)(Nc1nc(-c2sccc2Cl)cs1)c1cc(Cl)ccc1Cl,34.1% (inactive)
11,O=[N+]([O-])c1ccc(N2CCN(c3ccccc3)CC2)nc1,-49.6% (inactive)
12,O=C(/C=C/c1ccc([N+](=O)[O-])s1)N1CCN(c2ccccc2)CC1,10.5% (inactive)
13,CCc1nnc(NC(=O)c2ccc(Cl)c(S(=O)(=O)N3CCc4ccccc4C3)c2)s1,31.8% (inactive)
14,O=C(c1ccc2c(c1)CCN2S(=O)(=O)c1ccccc1)N1CCN(c2ccc(F)cc2)CC1,65.3% (active)
15,COC(=O)CCS(=O)(=O)c1nc(-c2ccccc2)cc(C(F)(F)F)n1,55.5% (active)
16,COc1ccc(S(=O)(=O)N2CCCC(C(=O)NCc3ccncc3)C2)cc1Cl (stereo unspecified),8.9% (inactive)
17,COc1ccccc1C(=O)Nc1nc2ccccc2[nH]1,82.8% (active)
18,COc1cc(S(=O)(=O)NCc2ccncc2)ccc1Br,45.8% (inactive)

# From PubChem BioAssay AID1852 (Sanford-Burnham Center for Chemical Genomics, 2009)
